Five compounds from PubChem BioAssay can be followed below.

Assay [1] is described as follows: binders of probe aFSTL3 on microarray, primary screen, stem cell growth factor project, biochemical, small-molecule microarray, fluorescence 635/667 (AID 1064).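 Further: measures binding of the biotinylated anti-FSTL3 antibody to printed compounds.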 To be noted: higher = more signal.
A short description of assay [2]: binders from COS7 lysate, DM2A8 probe, primary screen, torsin A project, cell lysate, small-molecule microarray, fluorescence 635/667 (AID 1065). To be noted: higher = more signal, COS7 lysate expressing mutant human TOR1A.
Assay [3] can be described thus: binders of probe aFGF2 on microarray, primary screen, stem cell growth factor project, biochemical, small-molecule microarray, fluorescence 635/667 (AID 1067).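 Further: measures binding of biotinylated aFGF2 protein to printed compounds on slides; z-score merges feature fluorescence and signal-to-noise across triplicate slides.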 To be noted: higher = more signal.
Assay [4] is described as follows: binders of probe aFGF10 on microarray, primary screen, stem cell growth factor project, biochemical, small-molecule microarray, fluorescence 635/667 (AID 1071).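 Further: score merges 667 nm spot intensity and signal to noise from triplicate slides.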 To be noted: higher = more signal.
Assay [5] has as its target Neurogenic locus notch homolog protein 2 (Homo sapiens) (UniProt Q04721). Put plainly: Notch2 binders on small-molecule microarrays, primary screen, biochemical, small-molecule microarray, 635 nm fluorescence, stem cell growth factors (AID 1073). To be noted: Notch2 binding, higher = more signal.
Assay [6] addresses Pro-neuregulin-1, membrane-bound isoform (Homo sapiens) (UniProt Q02297). Put plainly: NRG1 binders on small-molecule microarrays, primary screen, psychiatric disease protein project, biochemical, small-molecule microarray, fluorescence 635/667 (AID 1075).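 Further: score combines 667 nm spot fluorescence with signal to noise.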 To be noted: NRG1 binding, 635 nm fluorescence, higher = more signal.
The test system of assay [7] is Neuregulin-1 EGF-like domain. Nature of the assay: binders of neuregulin-1 EGF-like domain, primary screen, biochemical, small-molecule microarray, 635 nm fluorescence (AID 1081).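 Further: binding of the protein to compounds printed on small-molecule microarray slides.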 To be noted: small-molecule microarray binding, higher = more signal.
Assay [8] is described as follows: FRG1 promoter luciferase signal modulators, primary screen, FRG1 inhibition for FSHD, cell-based, C2C12 myotubes, firefly/Renilla luciferase, luminescence (AID 1084). To be noted: higher = more signal, called active from +8 up or from −8 down.
Assay [9] in a line: binders of probe aFST on microarray, primary screen, stem cell growth factor project, biochemical, small-molecule microarray, fluorescence 635/667 (AID 1086).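 Further: score merges 667 nm fluorescence with signal-to-noise of each printed compound spot.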 To be noted: higher = more signal.
Assay [10] can be described thus: binders of probe aHhip on microarray, primary screen, stem cell growth factor project, biochemical, small-molecule microarray, fluorescence 635/667 (AID 1087).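 Further: score merges spot fluorescence at 667nm with spot signal to noise ratio.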 To be noted: higher = more signal.
The subject of assay [11] is PRMT1 (protein arginine N-methyltransferase 1). Put plainly: PRMT1 binders on small-molecule microarrays, primary screen, biochemical, small-molecule microarray, 635 nm fluorescence (AID 1088).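 Further: binding of Prmt1 protein to compounds spotted on small-molecule microarray slides.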 To be noted: small-molecule microarray binding, higher = more signal.
The nature of assay [12]: yeast growth modulation, basal conditions, primary screen, YJM789 clinical isolate, OD600, 24 h (AID 1089).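 Further: growth of clinical yeast isolate S. cerevisiae YJM 789 seeded 1000 cells per well; test concentration not given here.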 To be noted: S. cerevisiae YJM789 growth, higher = more signal, called active from +8 up or from −8 down.
Assay [13] can be described thus: fission yeast growth modulation, primary screen, strain 972, OD600, 24 h, no modulator (AID 1090).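 Further: basal condition with compound alone and no growth modifier present; test concentration not given here.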 To be noted: S. pombe 972 growth, higher = more signal, called active from +8 up or from −8 down.
Assay [14] in a line: S. cerevisiae growth modulation with rapamycin, primary screen, strain BY4716, OD600, 96 h (AID 1091). Further: test concentration not given here. To be noted: higher = more signal, called active from +8 up or from −8 down.
Assay [15] addresses Torsin-1A-interacting protein 2 (Homo sapiens) (UniProt Q8NFQ8). Nature of the assay: LULL1 binders on small-molecule microarray, primary screen, cell lysate, human LULL1 lysate, 635/667 nm fluorescence (AID 1092).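 Further: probe is lysate of COS7 cells overexpressing human LULL1; score merges per-feature 667 nm fluorescence with signal-to-noise.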 To be noted: hLULL1 lysate binding, 635 nm fluorescence, higher = more signal.
Assay [16] in a line: E. coli growth modulation, two-sided OD650, primary screen, E. coli filamentation project, strain DRC41, 24 h (AID 1093).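 Further: MC1000 strain lacking acrAB efflux and sulA so SOS filamentation is blocked; test concentration not given here.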 To be noted: OD650, 24 h, higher = more signal, called active from +8 up or from −8 down.
A short description of assay [17]: small-molecule microarray binders of probe aLefty2, primary screen, biochemical, biotinylated probe, 635/667 nm fluorescence (AID 1094).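 Further: score merges spot fluorescence near 667 nm with spot signal-to-noise ratio.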 To be noted: higher = more signal.
In assay [18] the test system is Noggin (protein binding on small-molecule microarray). Nature of the assay: Noggin binders on small-molecule microarray, primary screen, biochemical, 635/667 nm fluorescence (AID 1095).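 Further: score merges 667 nm feature fluorescence with signal to noise over triplicate slides.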 To be noted: 635 nm fluorescence, higher = more signal.
Assay [19] concerns the target Neurogenic locus notch homolog protein 3 (Homo sapiens) (UniProt Q9UM47). Put plainly: NOTCH3 binders on small-molecule microarray, primary screen, biochemical, 635/667 nm fluorescence (AID 1096). To be noted: NOTCH3 binding, 635 nm fluorescence, higher = more signal.
A short description of assay [20]: small-molecule microarray binders of probe aEGFR, primary screen, biochemical, biotinylated probe, 635/667 nm fluorescence (AID 1097).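 Further: probe is a biotinylated anti-EGFR antibody binding compounds printed on slides; score combines fluorescence near 667 nm and signal to noise of each spot.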 To be noted: higher = more signal.

Active and inactive are the calls of the source.

Sequence of Neurogenic locus notch homolog protein 2 (Homo sapiens) (Q04721 whole entry, looked up, canonical isoform): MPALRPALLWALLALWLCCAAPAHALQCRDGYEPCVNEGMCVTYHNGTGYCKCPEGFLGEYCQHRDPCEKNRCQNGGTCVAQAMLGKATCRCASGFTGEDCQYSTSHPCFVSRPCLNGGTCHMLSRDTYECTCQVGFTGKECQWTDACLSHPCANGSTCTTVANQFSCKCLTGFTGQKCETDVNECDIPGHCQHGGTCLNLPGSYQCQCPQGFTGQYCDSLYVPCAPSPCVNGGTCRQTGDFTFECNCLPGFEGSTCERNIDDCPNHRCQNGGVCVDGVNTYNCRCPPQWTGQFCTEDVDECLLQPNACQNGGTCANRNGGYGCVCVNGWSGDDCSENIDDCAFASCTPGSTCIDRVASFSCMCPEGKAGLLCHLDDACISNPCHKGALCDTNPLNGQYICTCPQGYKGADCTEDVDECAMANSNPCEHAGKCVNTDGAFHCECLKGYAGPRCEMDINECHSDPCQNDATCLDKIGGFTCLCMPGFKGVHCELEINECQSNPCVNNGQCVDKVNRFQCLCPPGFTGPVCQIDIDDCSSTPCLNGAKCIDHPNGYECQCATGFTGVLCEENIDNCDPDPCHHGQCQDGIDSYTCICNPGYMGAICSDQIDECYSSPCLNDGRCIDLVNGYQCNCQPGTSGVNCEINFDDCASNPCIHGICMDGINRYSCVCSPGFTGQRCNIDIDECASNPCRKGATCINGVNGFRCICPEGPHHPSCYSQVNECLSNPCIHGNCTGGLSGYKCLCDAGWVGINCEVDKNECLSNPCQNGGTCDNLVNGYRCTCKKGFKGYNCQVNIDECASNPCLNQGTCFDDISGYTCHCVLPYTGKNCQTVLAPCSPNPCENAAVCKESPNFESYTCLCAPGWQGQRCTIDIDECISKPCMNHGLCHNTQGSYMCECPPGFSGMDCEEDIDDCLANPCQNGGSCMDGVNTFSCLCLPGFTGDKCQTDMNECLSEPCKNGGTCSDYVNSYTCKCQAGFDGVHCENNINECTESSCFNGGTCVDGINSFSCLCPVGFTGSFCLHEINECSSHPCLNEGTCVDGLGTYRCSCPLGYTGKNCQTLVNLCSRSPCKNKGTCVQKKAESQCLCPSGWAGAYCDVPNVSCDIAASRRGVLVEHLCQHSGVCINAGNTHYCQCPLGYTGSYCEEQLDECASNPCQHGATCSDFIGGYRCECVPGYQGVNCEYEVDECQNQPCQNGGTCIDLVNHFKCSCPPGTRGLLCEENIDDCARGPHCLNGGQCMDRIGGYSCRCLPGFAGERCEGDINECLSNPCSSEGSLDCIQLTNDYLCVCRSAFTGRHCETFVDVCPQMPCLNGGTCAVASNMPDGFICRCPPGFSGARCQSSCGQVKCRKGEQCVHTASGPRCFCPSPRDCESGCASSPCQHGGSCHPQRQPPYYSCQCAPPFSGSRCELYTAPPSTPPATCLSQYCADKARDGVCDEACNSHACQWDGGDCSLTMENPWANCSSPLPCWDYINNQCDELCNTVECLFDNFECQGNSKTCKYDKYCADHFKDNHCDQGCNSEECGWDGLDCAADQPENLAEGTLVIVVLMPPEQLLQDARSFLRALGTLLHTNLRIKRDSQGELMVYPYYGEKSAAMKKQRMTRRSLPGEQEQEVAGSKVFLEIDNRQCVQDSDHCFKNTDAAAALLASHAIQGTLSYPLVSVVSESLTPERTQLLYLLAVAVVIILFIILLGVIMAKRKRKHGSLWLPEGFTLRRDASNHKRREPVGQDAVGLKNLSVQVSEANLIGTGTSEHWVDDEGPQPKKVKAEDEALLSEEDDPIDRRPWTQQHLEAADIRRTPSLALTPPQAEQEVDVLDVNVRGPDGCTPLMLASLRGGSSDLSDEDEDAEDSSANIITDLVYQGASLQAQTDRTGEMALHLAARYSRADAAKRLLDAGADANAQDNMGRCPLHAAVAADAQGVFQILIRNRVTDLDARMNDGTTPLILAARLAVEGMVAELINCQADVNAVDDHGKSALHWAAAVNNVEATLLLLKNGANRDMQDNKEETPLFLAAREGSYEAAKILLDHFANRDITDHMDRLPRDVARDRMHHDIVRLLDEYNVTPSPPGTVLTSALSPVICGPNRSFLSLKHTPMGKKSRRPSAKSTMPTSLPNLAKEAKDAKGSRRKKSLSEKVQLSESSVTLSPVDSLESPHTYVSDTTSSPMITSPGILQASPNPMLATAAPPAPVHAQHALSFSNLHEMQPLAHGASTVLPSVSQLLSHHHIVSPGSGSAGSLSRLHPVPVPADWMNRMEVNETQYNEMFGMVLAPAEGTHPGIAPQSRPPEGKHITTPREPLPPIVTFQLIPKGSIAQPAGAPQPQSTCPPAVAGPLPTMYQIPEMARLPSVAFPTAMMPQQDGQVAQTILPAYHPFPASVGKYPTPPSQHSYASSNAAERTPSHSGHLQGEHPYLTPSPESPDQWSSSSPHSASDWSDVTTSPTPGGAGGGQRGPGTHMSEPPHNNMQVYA
Sequence of Pro-neuregulin-1, membrane-bound isoform (Homo sapiens) (Q02297 whole entry, looked up, the tested form may be a part, canonical isoform): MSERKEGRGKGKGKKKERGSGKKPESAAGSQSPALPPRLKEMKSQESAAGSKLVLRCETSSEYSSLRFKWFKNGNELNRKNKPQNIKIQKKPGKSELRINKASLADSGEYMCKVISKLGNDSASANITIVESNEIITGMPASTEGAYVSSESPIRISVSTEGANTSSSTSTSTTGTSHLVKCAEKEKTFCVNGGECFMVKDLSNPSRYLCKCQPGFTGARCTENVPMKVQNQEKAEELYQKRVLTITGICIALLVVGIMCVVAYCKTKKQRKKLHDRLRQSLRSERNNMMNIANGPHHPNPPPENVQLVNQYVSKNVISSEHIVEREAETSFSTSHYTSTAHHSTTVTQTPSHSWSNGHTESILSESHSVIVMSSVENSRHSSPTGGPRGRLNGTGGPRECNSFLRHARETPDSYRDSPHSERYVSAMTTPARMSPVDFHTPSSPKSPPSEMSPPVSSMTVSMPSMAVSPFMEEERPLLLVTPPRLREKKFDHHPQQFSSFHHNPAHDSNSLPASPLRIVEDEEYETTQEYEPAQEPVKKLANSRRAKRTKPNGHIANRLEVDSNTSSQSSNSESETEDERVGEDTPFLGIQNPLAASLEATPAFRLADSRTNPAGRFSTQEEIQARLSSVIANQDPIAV
Sequence of Torsin-1A-interacting protein 2 (Homo sapiens) (Q8NFQ8 whole entry, looked up): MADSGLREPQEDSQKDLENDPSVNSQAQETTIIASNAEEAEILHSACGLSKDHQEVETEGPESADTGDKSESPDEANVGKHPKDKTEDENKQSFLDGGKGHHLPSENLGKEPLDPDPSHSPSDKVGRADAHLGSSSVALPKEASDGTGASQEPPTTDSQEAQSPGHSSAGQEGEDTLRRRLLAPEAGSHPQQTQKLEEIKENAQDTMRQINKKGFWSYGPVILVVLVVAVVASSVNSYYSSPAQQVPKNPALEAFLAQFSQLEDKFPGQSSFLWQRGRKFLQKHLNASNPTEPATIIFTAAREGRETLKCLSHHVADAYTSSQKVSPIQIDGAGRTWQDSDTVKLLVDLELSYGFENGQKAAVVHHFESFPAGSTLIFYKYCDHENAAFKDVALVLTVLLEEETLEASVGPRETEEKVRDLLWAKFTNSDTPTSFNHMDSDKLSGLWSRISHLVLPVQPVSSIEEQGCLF

For `C[C@@H]1ON(c2ccccc2)[C@H](c2ccccc2)[C@H]1C(=O)O`, the composite z-score in assay [1] was -0.0301; in assay [2] it was 0.112; in assay [3] it was -0.085; in [4], 0.364; in assay [5], 0.0812; in [6], -0.515. In addition, the composite z-score is -0.198 in assay [7]; -0.0817 in [9]; 0.289 in assay [10]; 0.461 in assay [11]; -0.0551 in assay [15]; -0.196 in assay [17]. For the same compound, the figures for the composite z-score in [18], in [19] and in [20] were 0.175, 0.102 and 0.203, respectively. The z-score was -0.313 (inactive) in assay [8]; -0.452 (inactive) in assay [12]; 0.252 (inactive) in [13]; -0.408 (inactive) in assay [14]; -0.108 (inactive) in assay [16].
Consider `C=CC[C@@]12N=C(c3ccc(OCCCO)cc3)O[C@@H]1c1ccccc1N(CCC)C2=O`, for which the composite z-score was 0.953 in [1]; -0.0868 in assay [2]; 0.0528 in [3]; 0.288 in assay [4]; 0.381 in assay [5]; 0.984 in [6]. Besides, the composite z-score in assay [7] is 1.21; in assay [9], 0.298; in assay [10] it was -0.0645; in assay [11], 1.55; in [15] it was 3.12; in assay [17], 0.219. Further, the composite z-score in assay [18] was 0.916; in assay [19] it was 1.07; in [20], -0.108. Besides, the z-score in [8] was 2.39 (inactive); in assay [12], -1.01 (inactive); in assay [13] it was -2.42 (inactive); in [14] it was -0.71 (inactive); in assay [16], 1.34 (inactive).
Turning to `O=C1OCCC=C[C@H]2OC34C=CCN(c5ccc6ccccc6c5)C(=O)[C@H]3N(CCO)C(=O)[C@@H]4C12` (stereo not given in full), the composite z-score is -0.562 in assay [1]; -0.171 in [2]; -0.119 in assay [3]; -0.175 in [4]; -0.397 in assay [5]; -0.863 in assay [6]. Further, the composite z-score in assay [7] is 0.464; in assay [9] it was -0.847; in assay [10] it was -0.672; in assay [11], -0.3; in [15], -0.686; in assay [17], -0.314. For the same compound, the composite z-score in assay [18] is -0.251; in [19], 0.301; in assay [20] it was -0.0353. The z-score was 0.149 (inactive) in assay [8]; -0.735 (inactive) in assay [12]; -0.737 (inactive) in assay [13]; -0.171 (inactive) in assay [14]; -0.021 (inactive) in assay [16].
Turning to `CCCNC(=O)[C@@]1(c2ccc([N+](=O)[O-])cc2)CC(=O)N(C(C)C)[C@@H]1c1ccc(CO)cc1`, the composite z-score was 0.829 in assay [1]; -0.22 in assay [2]; -0.111 in assay [3]; -0.904 in assay [4]; -1.73 in assay [5]; 0.0532 in assay [6]. Further, the composite z-score was 0.843 in assay [7]; -1.14 in assay [9]; -0.0618 in assay [10]; -0.854 in [11]; 1.41 in assay [15]; -0.268 in [17]. Besides, the composite z-score was -1.27 in assay [18], -0.124 in [19] and -0.278 in [20]. Moreover, the z-score in assay [8] is -0.558 (inactive); in assay [12] it was -0.836 (inactive); in [13], -1 (inactive); in assay [14], -0.594 (inactive); in assay [16], 0.353 (inactive).
For `CC=CC(O)C1C=CC2C(=O)NC(=O)C2N1Nc1ccc(Cl)cc1Cl` (stereo not given), the composite z-score in assay [1] is 0.389; in [2], 0.453; in assay [3] it was -0.0074; in assay [4] it was 0.647; in assay [5] it was 0.662; in assay [6], 1.01. Further, the composite z-score is 0.669 in assay [7]; 0.114 in assay [9]; -0.0645 in assay [10]; -0.193 in assay [11]; 2.28 in assay [15]; 0.0598 in [17]. Further, the composite z-score in assay [18] was -0.376; in assay [19], 0.0204; in assay [20], -0.148. In addition, the z-score in [8] is 0.035 (inactive); in [12], -6.04 (inactive); in assay [13], -2 (inactive); in assay [14], 0.624 (inactive); in assay [16] it was -1.13 (inactive).
